# Measurements as given in PubChem BioAssay (NCATS).
# “And” between values parts separate entries of the source, which are not always exact repeats. Equal entries are not always repeated. Records with an inconclusive call do not appear. Where a call stands in place of a potency, no number is given. The source made the active and inactive calls. Calls follow the shape of the dose curve; as a rule, active = well fitted inhibition curve with a large enough effect; inconclusive = small, poorly fitted or top-dose-only effect; inactive = flat fitted curve, though single readings scatter.
# Assay: P-glycoprotein substrates identified in KB-8-5-11 adenocarcinoma cell line, qHTS therapeutic library screen (AID 1346987); also: nearly all actives have a fitted effect of over 65% in size
# Conditions: KB-8-5-11 (P-gp overexpressing) viability, CellTiter-Glo, 72 h; series mostly up to 44.5 µM
# Text: The ATP-binding cassette transporters P-glycoprotein (P-gp) is known to limit brain penetration of many chemotherapy drugs. […] As such, we developed a high-throughput screen (HTS) to identify substrates of P-gp from a series of chemical libraries including the National Center for Advancing Translational Sciences Pharmaceutical Collection NPC, 2,816 compounds), testing a total of 10,804 compounds, most of which have known mechanisms of action. We used the CellTiter-Glo viability assay to test library compounds against the parental KB-3-1 human cervical adenocarcinoma cell line and the colchicine-selected sub-line KB-8-5-11 that over-expresses P-gp. KB-8-5-11 cells were also tested in the presence of a P-gp inhibitor (tariquidar) to assess reversability of transporter-mediated resistance. Of the tested compounds, a total of 90 P-gp substrates were identified including 55 newly identified P-gp substrates. Substrates were confirmed using an orthogonal killing assay against HEK-293 cells transfected with P-gp. As exemplars, we confirmed that […] (cyclin-dependent kinase inhibitor); AT9283, (Janus kinase 2/3 inhibitor); ispinesib (kinesin spindle protein inhibitor); gedatolisib (PKI-587, phosphoinositide 3-kinase/mammalian target of rampamycin inhibitor); GSK-690693 (AKT inhibitor); and KW-2478 (heat shock protein 90 inhibitor) were substrates , and direct ATPase stimulation was assessed. ABCG2 was also found to confer high levels of resistance to AT9283, GSK-690693 and gedatolisib, while ispinesib, AT7519 and KW-2478 were weaker substrates.
# The HeLa derivative cell line, KB-3-1, and its colchicine-selected, P-gp-overexpressing subline, KB-8-5-11 were maintained in DMEM with 10% FCS and Pen/Strep with glutamine at 37 degree C in 5% CO2. For KB-8-5-11 cells, colchicine was added to the medium at a concentration of 100 ng/mL. HEK-293 cells transfected with empty vector (pcDNA) or vector containing human ABCB1 (MDR-19) or ABCG2 (R-5) have been described previously (Robey, Lin, Qiu, Chan & Bates, 2011) and were maintained in EMEM supplemented with 10% FCS, Pen/Strep and glutamine with 2 mg/ml G418 to select for the expression of the transporter. Cultures were confirmed to be free of mycoplasma infection using the MycoAlert Mycoplasma Detection Kit (Lonza, Walkersville, MD). For the screen, assay medium was identical to culture medium except for KB-8-5-11 where colchicine was excluded from the medium.
# All cell lines were plated into 1536-well plates at 500 cells/well in 5 uL media. Compounds were then pinned in dose-response using a 1536-head pin tool (Kalypsis, San Diego, CA) and plates were incubated at 37 degree C in 5% CO2 for an additional 72 h. CellTiter-Glo reagent (Promega) was dispensed into the wells, incubated for 5 min and luminescence was read on a ViewLux instrument (Perkin-Elmer). Cytotoxic compounds were defined as those that yielded a curve class of -1.1, -1.2, -2.1, -2.2, -2.3, or -2.4, a maximum response of >50% and an AC50 of < 10 uM. Cherry-picked hits from screening analysis were tested with both the KB pair of cell lines, and the pcDNA (empty vector control) and MDR-19 (P-gp overexpressing) pair were tested, in the absence and presence of tariquidar.
# Potency is read from the fitted curve at half-maximal effect.
row,Compound,Potency
1,C[C@H](NC(=O)C(=O)Nc1ccccc1C(C)(C)C)C(=O)N[C@@H](CC(=O)O)C(=O)COc1c(F)c(F)cc(F)c1F,inactive
2,CC[C@@H]1C=C(C)C[C@H](C)C[C@H](OC)[C@H]2O[C@@](O)(C(=O)C(=O)N3CCCC[C@@H]3C(=O)O[C@H](C(C)=C[C@@H]3CC[C@H](Cl)[C@H](OC)C3)[C@H](C)[C@@H](O)CC1=O)[C@H](C)C[C@H]2OC,inactive
3,COc1cc2c(cc1OC)CN(CCc1ccc(NC(=O)c3cc(OC)c(OC)cc3NC(=O)c3cnc4ccccc4c3)cc1)CC2,inactive
4,O=C(NCc1ccncc1)C12C[C@H]3C[C@@H](C1)CC(c1ccc(Cl)cc1)(C3)C2,inactive
5,CC1(C)CCC[C@@]2(C)[C@@H]1CC[C@@]1(C)OC(=O)C[C@H]21,inactive
6,O=C(NOCC(O)CO)c1cc(Br)c(F)c(F)c1Nc1ccc(I)cc1F (stereo not given),inactive
7,CC(=O)Oc1cc2c(s1)CCN(C(C(=O)C1CC1)c1ccccc1F)C2 (stereo not given),inactive
8,COc1cc2nc(-c3ccc(N4CCN(C)CC4)cc3)nc(NCCN3CCOCC3)c2cc1OC,7.31 µM (active)
9,CC1(C)O[C@H]2C[C@@H]3[C@H]4CCC5=CC(=O)C=C[C@]5(C)[C@@]4(F)[C@@H](O)C[C@]3(C)[C@]2(C(=O)CO)O1,inactive
10,N#Cc1ccc(NC(=O)Nc2ccccc2Br)c2n[nH]nc12,inactive
11,CC(C)(C)Cn1c(N)nc2ccc(-c3[nH]c(C(C)(C)C)nc3-c3ccc(F)cc3)nc21,20.9 µM (active) and 23.1 µM (active)
12,COc1ccc2cc(-c3nc(-c4ccc(S(C)=O)cc4)[nH]c3-c3ccncc3)ccc2c1 (stereo not given),inactive
13,O=C(O)CCc1nc(-c2ccccc2)c(-c2ccccc2)o1,inactive
14,O=c1cc(-c2ccc(O)cc2)oc2cc(O)cc(O)c12,inactive
15,C[C@]12CC[C@@H]3c4ccc(O)cc4CC[C@H]3[C@H]1C[C@@H](O)[C@H]2O,inactive
16,O=C(O)Cc1cccc2ccccc12,inactive
17,C[C@]12CC[C@@H]3c4ccc(O)cc4C[C@@H](CCCCCCCCCS(=O)CCCC(F)(F)C(F)(F)F)[C@H]3[C@H]1CC[C@H]2O (stereo not given in full),inactive
18,CO[C@H]1C=CC=C(C)C(=O)NC2=CC(=O)C(NCCN(C)C)=C(C[C@@H](C)C[C@H](OC)[C@@H](O)[C@@H](C)C=C(C)[C@@H]1OC(N)=O)C2=O,7.43 µM (active)
19,NCCS,inactive
20,O=C(N[C@@H](c1ccccc1)[C@@H]1CCCCN1)c1cccc(C(F)(F)F)c1Cl,inactive

row,Compound,Potency
1,Cc1ccc(Nc2cc(-c3cccc(N4C(=O)c5ccccc5C4=O)c3)ncn2)cc1NS(C)(=O)=O,inactive
2,CC=CCC=CCCC(=O)[C@H]1O[C@@H]1C(N)=O,inactive
3,CC(C)(C)COc1ccc(-n2cc(C(=O)O)cn2)cc1C#N,inactive
4,COc1ccc2c3c1OC1C[C@@H](O)C=C[C@@]31CCN(C)C2 (stereo not given in full),inactive
5,Cc1ccc(C(C)(O)c2nc3ccccc3s2)c(C)c1 (stereo not given),inactive
6,CC(C)[C@H](CO)Nc1nc(Nc2ccc(C(=O)O)c(Cl)c2)c2ncn(C(C)C)c2n1,inactive
7,COc1cc(N2CCC(N3CCN(C)CC3)CC2)ccc1Nc1ncc(Cl)c(Nc2ccccc2S(=O)(=O)C(C)C)n1,0.651 µM (active)
8,O=C1c2ccccc2-[n+]2ccc3c([nH]c4ccccc43)c21,3.32 µM (active)
9,Cc1c(NC(=O)c2ccc(C(C)(C)C)cc2)cccc1-c1cn(C)c(=O)c(Nc2ccc(C(=O)N3CCOCC3)cc2)n1,inactive
10,O=C(NC1CCOCC1)c1ccc(-c2cc(-c3cn[nH]c3-c3ccccn3)ccn2)cc1,inactive
11,NC(=O)NN=Cc1ccc([N+](=O)[O-])o1,inactive
12,NC(=O)c1cccc(-c2cc(Nc3ccc(OC(F)(F)F)cc3)ncn2)c1,inactive
13,CN1CCN(CCOc2cc(OC3CCOCC3)c3c(Nc4c(Cl)ccc5c4OCO5)ncnc3c2)CC1,inactive
14,CNC(=O)c1ccc2cc(C3(O)CCn4cncc43)ccc2c1 (stereo not given),inactive
15,CCC(=O)O[C@]1(C(=O)CO)CC[C@H]2[C@@H]3CCC4=CC(=O)CC[C@]4(C)[C@@H]3CC[C@@]21C,inactive
16,COc1ccc(-c2coc3cc(O)cc(O)c3c2=O)cc1,inactive
17,Nc1ncnc2c1ncn2[C@@H]1O[C@@H](CO)[C@H](O)[C@H]1O,inactive
18,O=C(Nc1c(Cl)cncc1Cl)c1ccc(OC(F)F)c(OCC2CC2)c1,inactive
19,CC(C)=CC[C@@H](O)C1=CC(=O)c2c(O)ccc(O)c2C1=O,inactive
20,COc1ccc(-n2c(C)c([N+](=O)[O-])c3ccc(O)cc32)cc1,inactive
